# Results as given in the supplement of paper PMC10849652.
# Of roughly 7,900 targets only a part is listed; those with a hit were picked by preference. About 0.6% of all pairs of compound and target were hits. Unmarked numbers belong to inactive results.
# How the values were obtained:
# Assay in all cases: log2 fold change, soluble protein after heating vs DMSO (PISA); higher = thermal stabilisation; K562 cells, 10 uM, 30 min; active = over 0.2 and 3.5 SD of the protein, either way, in both replicates (recomputed)
# [1] = compound: CS(=O)(=O)c1ccc(-c2cnc(N)c(C(=O)Nc3ccccc3)n2)cc1
# Outline: (§1)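 For each measurement, 10 μM compound was applied for 30 min to K562 cells at 2×10^6 cells/mL. Aliquots were heated for 3 min across 48°C-58°C, pooled, and extracted in PBS with 0.5% NP-40 at 4°C; the supernatant after 21,000xg for 90 min was soluble protein. This was quantified by TMTpro 16plex LC-MS/MS with channel sums equalised, and thermal stability was reported relative to control samples from duplicates, on a log2 fold-change scale.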
# [2] = compound: C[C@@H](Oc1cc(-c2cnn(C3CCNCC3)c2)cnc1N)c1c(Cl)ccc(F)c1Cl [crizotinib]
# Outline: as §1
# [3] = compound: C[C@@H]1COCCN1C2=NC(=NC(=C2)C3(CC3)S(=O)(=O)C)C4=C5C=CNC5=CC=C4
# Outline: as §1
# [4] = compound: C[C@H](C1=CC=C(C=C1)C(=O)NC2=C3C=CNC3=NC=C2)N
# Outline: as §1
# [5] = compound: C[C@H](Nc1ncnc2nc[nH]c12)c1cc2cccc(Cl)c2c(=O)n1-c1ccccc1 [duvelisib]
# Outline: as §1
# [6] = compound: Cc1cc(Nc2cc(CN3CCOCC3)c3nc(C)c(Cc4ccc(Cl)cc4F)n3n2)n[nH]1 [gandotinib]
# Outline: as §1
# [7] = compound: Cc1cc(Nc2cc(N3CCN(C)CC3)nc(Sc3ccc(NC(=O)C4CC4)cc3)n2)n[nH]1 [tozasertib]
# Outline: as §1
# [8] = compound: Cc1cc(SCc2sc(-c3ccc(C(F)(F)F)cc3)nc2C)ccc1OCC(=O)O
# Outline: as §1
# [9] = compound: Cc1ccc(-n2nc(C(C)(C)C)cc2NC(=O)Nc2ccc(OCCN3CCOCC3)c3ccccc23)cc1 [doramapimod]
# Outline: as §1
# [10] = compound: Cc1ccc(C(=O)N(CCCN)[C@@H](c2nc3cc(Cl)ccc3c(=O)n2Cc2ccccc2)C(C)C)cc1 [ispinesib]
# Outline: as §1
# [11] = compound: Cc1ccc(NC(=O)c2ccc(CN3CC[C@H](N(C)C)C3)c(C(F)(F)F)c2)cc1Nc1nccc(-c2cncnc2)n1 [bafetinib]
# Outline: as §1
# [12] = compound: Cc1cccc(CC(=O)N2CCc3c2ccc(-c2cn(C)c4ncnc(N)c24)c3F)n1
# Outline: as §1
# [13] = compound: Cc1cn(-c2cc(NC(=O)c3ccc(C)c(Nc4nccc(-c5cccnc5)n4)c3)cc(C(F)(F)F)c2)cn1 [nilotinib]
# Outline: as §1
# [14] = compound: Cc1nc(Nc2n[nH]c3c2CN(C(=O)N[C@H](CN(C)C)c2ccccc2)C3(C)C)c2sccc2n1
# Outline: as §1
# [15] = compound: Cc1nc(Nc2ncc(C(=O)Nc3c(C)cccc3Cl)s2)cc(N2CCN(CCO)CC2)n1 [dasatinib]
# Outline: as §1
# [16] = compound: Cc1ncc(-c2ccnc(Nc3ccc(S(C)(=O)=O)cc3)n2)n1C(C)C
# Outline: as §1
# [17] = compound: Cn1cc(-c2ccc3c(c2)CCN3C(=O)Cc2cccc(C(F)(F)F)c2)c2c(N)ncnc21
# Outline: as §1
# [18] = compound: Cn1cc(-c2ccc3nnc(C(F)(F)c4ccc5ncccc5c4)n3n2)cn1
# Outline: as §1
# [19] = compound: Cn1cncc1[C@@](N)(c1ccc(Cl)cc1)c1ccc2c(c1)c(-c1cccc(Cl)c1)cc(=O)n2C [tipifarnib]
# Outline: as §1
# [20] = compound: FC(F)(F)c1ccc(/C=C/c2nc(COc3ccc(CCCCn4ccnn4)cc3)co2)cc1 [mubritinib]
# Outline: as §1
# UniProt P61960, sequence (P61960 whole entry, looked up): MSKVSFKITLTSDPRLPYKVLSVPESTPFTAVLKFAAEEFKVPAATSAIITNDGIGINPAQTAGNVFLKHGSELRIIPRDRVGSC
# UniProt Q6NXR4, sequence (Q6NXR4 whole entry, looked up): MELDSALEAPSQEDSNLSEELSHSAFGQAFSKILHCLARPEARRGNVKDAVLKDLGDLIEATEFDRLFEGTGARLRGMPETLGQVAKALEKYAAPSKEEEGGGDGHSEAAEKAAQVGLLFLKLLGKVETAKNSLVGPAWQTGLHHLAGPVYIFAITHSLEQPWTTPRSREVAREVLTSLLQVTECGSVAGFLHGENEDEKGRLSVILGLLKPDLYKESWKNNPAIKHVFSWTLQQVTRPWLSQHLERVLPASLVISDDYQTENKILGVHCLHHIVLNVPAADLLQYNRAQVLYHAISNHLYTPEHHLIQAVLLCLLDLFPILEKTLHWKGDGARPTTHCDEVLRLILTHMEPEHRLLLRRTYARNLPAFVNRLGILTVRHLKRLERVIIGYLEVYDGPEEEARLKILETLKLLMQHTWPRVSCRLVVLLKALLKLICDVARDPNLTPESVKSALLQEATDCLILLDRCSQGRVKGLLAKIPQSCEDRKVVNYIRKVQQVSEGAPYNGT
# UniProt A6NHL2, sequence (A6NHL2 whole entry, looked up): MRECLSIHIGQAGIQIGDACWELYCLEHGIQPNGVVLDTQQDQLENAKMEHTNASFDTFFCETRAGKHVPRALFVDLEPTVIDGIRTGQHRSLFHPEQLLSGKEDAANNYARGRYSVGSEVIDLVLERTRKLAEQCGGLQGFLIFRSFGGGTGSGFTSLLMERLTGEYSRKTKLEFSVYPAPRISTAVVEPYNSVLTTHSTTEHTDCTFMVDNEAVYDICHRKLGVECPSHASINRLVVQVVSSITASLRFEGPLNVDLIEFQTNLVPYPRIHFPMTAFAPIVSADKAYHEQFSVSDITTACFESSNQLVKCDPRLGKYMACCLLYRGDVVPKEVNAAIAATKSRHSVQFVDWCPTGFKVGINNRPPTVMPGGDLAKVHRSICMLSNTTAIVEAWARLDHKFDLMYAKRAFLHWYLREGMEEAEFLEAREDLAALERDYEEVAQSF
# UniProt Q9UBK9, sequence (Q9UBK9 whole entry, looked up): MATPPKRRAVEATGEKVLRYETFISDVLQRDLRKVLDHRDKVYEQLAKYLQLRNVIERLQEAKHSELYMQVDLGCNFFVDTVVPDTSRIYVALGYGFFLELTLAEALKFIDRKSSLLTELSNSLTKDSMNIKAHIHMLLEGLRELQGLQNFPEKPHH
# UniProt Q9P0T7, sequence (Q9P0T7 whole entry, looked up): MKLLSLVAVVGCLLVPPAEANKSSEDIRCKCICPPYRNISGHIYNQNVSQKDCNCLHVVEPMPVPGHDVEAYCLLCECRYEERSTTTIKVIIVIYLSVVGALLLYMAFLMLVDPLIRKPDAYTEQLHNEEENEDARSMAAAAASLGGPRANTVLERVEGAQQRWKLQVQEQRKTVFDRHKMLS
# UniProt Q8N1B4, sequence (Q8N1B4 whole entry, looked up): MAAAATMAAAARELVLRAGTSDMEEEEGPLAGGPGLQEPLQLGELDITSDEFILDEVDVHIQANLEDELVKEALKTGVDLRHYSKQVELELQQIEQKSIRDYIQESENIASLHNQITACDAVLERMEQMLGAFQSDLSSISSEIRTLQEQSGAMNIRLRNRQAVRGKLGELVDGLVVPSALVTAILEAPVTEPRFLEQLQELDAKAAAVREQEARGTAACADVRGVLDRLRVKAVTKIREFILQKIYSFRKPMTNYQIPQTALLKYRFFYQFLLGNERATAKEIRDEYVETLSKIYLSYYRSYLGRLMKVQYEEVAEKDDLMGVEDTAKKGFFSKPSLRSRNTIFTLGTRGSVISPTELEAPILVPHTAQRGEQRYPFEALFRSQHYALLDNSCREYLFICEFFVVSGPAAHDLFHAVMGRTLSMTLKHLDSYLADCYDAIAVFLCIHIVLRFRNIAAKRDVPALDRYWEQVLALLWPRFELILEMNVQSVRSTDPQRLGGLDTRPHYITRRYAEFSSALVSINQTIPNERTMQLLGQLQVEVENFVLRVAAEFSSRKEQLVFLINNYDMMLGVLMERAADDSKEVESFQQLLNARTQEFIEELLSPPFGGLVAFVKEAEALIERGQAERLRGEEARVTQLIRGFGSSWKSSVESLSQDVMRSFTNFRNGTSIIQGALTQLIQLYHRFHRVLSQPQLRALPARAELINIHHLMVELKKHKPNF
# UniProt Q9H4I3, sequence (Q9H4I3 whole entry, looked up): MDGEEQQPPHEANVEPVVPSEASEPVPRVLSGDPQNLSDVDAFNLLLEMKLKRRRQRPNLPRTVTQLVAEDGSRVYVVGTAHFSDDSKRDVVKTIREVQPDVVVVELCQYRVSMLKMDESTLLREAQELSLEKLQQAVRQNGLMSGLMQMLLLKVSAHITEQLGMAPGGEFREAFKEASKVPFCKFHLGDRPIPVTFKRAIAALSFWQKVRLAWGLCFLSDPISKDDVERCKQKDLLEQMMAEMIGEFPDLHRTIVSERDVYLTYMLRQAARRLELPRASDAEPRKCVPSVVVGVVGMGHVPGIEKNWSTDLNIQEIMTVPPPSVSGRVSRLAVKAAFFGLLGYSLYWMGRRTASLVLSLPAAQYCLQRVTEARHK
# UniProt P12270, sequence (P12270 whole entry, looked up): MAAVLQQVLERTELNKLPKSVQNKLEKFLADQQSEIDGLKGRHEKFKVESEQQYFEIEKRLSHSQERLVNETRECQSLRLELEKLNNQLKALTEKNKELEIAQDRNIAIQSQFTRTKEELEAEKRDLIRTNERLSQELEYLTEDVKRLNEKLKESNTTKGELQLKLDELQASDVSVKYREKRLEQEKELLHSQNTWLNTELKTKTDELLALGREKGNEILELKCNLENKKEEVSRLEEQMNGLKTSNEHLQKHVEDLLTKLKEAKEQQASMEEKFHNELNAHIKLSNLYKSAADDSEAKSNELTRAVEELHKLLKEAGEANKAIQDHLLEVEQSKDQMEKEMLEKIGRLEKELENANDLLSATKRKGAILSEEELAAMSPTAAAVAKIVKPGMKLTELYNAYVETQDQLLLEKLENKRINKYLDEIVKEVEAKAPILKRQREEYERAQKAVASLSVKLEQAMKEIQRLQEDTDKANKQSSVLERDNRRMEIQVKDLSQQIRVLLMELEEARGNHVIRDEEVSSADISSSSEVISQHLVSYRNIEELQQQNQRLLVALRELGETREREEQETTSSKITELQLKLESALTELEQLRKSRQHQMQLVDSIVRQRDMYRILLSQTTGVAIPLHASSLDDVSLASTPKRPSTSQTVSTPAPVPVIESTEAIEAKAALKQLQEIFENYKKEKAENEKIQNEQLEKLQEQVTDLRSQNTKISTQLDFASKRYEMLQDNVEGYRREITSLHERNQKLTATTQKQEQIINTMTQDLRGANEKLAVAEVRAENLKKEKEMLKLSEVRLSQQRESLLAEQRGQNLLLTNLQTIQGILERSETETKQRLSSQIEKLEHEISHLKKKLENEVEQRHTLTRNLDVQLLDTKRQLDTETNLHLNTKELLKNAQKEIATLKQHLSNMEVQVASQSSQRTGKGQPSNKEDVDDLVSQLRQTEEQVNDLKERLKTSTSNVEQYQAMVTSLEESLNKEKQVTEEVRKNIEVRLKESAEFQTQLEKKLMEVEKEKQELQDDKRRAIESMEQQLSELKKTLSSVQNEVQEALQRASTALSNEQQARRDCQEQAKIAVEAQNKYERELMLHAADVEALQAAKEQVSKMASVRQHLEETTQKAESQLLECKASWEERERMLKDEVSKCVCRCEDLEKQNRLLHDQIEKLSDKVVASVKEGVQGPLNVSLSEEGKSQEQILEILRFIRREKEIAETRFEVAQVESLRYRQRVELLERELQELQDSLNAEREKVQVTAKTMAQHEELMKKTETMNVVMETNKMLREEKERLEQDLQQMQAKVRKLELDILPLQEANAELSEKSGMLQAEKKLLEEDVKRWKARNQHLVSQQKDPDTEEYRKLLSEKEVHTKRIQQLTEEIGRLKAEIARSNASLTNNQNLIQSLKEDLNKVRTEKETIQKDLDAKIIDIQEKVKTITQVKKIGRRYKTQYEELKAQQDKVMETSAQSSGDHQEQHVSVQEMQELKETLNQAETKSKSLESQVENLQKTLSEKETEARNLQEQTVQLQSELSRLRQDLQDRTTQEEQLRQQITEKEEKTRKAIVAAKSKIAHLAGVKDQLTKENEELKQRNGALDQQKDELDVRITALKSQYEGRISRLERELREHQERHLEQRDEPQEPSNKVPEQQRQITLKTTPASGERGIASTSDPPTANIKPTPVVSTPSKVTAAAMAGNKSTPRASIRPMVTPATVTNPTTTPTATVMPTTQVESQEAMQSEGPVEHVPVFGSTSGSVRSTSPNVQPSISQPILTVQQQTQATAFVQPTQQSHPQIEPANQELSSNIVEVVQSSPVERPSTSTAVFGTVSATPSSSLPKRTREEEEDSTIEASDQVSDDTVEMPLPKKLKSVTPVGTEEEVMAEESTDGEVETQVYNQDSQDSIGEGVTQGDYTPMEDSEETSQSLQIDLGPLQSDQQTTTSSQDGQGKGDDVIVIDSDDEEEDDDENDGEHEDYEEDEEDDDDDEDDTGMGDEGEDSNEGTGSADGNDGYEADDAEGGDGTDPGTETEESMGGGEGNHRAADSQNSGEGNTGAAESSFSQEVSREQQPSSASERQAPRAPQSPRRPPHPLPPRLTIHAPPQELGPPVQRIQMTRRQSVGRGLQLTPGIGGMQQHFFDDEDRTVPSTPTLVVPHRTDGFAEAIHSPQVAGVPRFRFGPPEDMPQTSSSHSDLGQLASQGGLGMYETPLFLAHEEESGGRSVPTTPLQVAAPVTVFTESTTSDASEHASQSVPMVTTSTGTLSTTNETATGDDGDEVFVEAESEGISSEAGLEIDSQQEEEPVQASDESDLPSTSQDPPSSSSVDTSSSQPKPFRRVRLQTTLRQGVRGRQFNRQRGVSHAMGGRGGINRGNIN
# UniProt Q5BJH2, sequence (Q5BJH2 whole entry, looked up): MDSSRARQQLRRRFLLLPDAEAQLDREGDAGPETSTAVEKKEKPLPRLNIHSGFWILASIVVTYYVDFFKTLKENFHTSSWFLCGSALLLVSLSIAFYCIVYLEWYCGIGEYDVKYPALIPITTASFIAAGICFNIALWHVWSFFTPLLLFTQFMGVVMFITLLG
Target,log2 fold change [1],log2 fold change [2],log2 fold change [3],log2 fold change [4],log2 fold change [5],log2 fold change [6],log2 fold change [7],log2 fold change [8],log2 fold change [9],log2 fold change [10],log2 fold change [11],log2 fold change [12],log2 fold change [13],log2 fold change [14],log2 fold change [15],log2 fold change [16],log2 fold change [17],log2 fold change [18],log2 fold change [19],log2 fold change [20]
VPS52 (UniProt Q8N1B4),-0.001,-0.102,-0.031,0.058,0.033,-0.122,0.022,-0.013,0.008,-0.068,-0.005,-0.031,-0.085,-0.086,-0.071,0.091,0.001,-0.016,-0.089,0
UBA52 (UniProt P62987),-0.065,-0.02,-0.909 (active),0.364,,0.44,0.053,,0.118,-0.165,0.285,-0.001,,,,,-0.343,-0.16,0.247,-0.115
WARS1 (UniProt G3V5U1),0.092,0.09,-0.282,,,,,,-0.299,,-0.569,,,,,,,,,-0.161
UFM1 (UniProt P61960),0.021,0.004,0.178,-0.062,0.146,,-0.056,-0.043,-0.037,0.158,0.045,,-0.011,0.025,-0.012,0.026,0.008,0.007,-0.061,0.087
TPR (UniProt P12270),-0.03,0.297 (active),0.013,-0.083,0.017,0.008,0.349 (active),-0.027,0.037,0.223,-0.011,-0.004,0.056,0.04,0.158,0.047,-0.184,-0.017,0.002,0.089
TRABD (UniProt Q9H4I3),-0.041,0.174,0.097,-0.062,,0.059,0.009,,0.025,0.597 (active),0.202,-0.038,0.185,0.02,,-0.093,0.145,-0.013,0.012,-0.032
UXT isoform 2 (UniProt Q9UBK9),0.063,0.056,0.184,0.006,0.017,0.255,0.021,-0.034,0.017,-0.035,0.016,0.036,0.04,-0.068,-0.033,0.001,0.11,0.026,-0.144,0.014
XRCC1 (UniProt P18887),0,0.093,0.087,0.049,0.133,-0.019,-0.235,-0.132,-0.101,0.062,,0.019,,,0,,0.123,0.063,,
TOM1L2 (UniProt Q6ZVM7),0.03,0.101,0.118,0.087,0.099,,,0.035,0.02,,,,-0.047,-0.127,-0.091,-0.125,0.028,,,
TMEM9 (UniProt Q9P0T7),-0.026,-0.026,0.029,-0.197,-0.012,-0.026,-0.049,0.014,0.048,-0.093,0.028,-0.048,-0.017,-0.022,-0.087,-0.037,0.057,-0.007,-0.068,0.025
TTI2 (UniProt Q6NXR4),-0.066,-0.155,0.028,0.121,-0.067,,0.004,0.142,0.013,-0.204,0.06,,-0.028,-0.068,-0.005,0.077,-0.017,-0.007,-0.059,-0.063
TUBAL3 (UniProt A6NHL2),-0.097,-0.128,0.161,0.02,0.009,-0.165,0,-0.02,0.113,-0.108,0.167,0.049,-0.144,0.027,0.051,-0.029,0.005,-0.095,-0.097,-0.01
VPS28 (UniProt Q9UK41),0.01,0.051,0.063,-0.091,0.044,-0.055,0,0.096,0.035,-0.041,-0.017,-0.021,-0.153,-0.063,-0.209,-0.019,0.01,0.006,-0.051,0.046
TMEM128 (UniProt Q5BJH2),0.001,0.234,-0.062,0.025,-0.009,,0.06,0.016,-0.138,0.021,-0.065,,-0.008,0.003,-0.01,-0.031,0.061,-0.021,0.066,
TMEM184C (UniProt Q9NVA4),0.117,-0.267,0.019,-0.049,-0.046,-0.038,0.046,0.036,0.019,-0.365 (active),-0.132,-0.111,-0.007,-0.047,0.116,-0.009,0.15,-0.092,,0.01
TRIM4 (UniProt Q9C037),0.114,0.045,0.037,0.061,,-0.023,0.023,,0.092,-0.033,0.039,-0.015,0.111,0.101,,0.058,0.042,-0.138,-0.014,0.033
"WDR46, A0A0G2JJL1",-0.119,0.086,-0.581,,-0.157,,0.198,-0.125,0.236,,0.339,,-0.094,0.202,0.381,0.105,,,0.171,-0.051
TMEM41A (UniProt Q96HV5),-0.023,0.139,0.137,,-0.001,-0.044,-0.138,0,0.025,0.065,-0.037,0.276 (active),-0.008,-0.01,0.054,-0.049,,0.082,0.026,0.062
UTP3 (UniProt Q9NQZ2),0.015,0.061,-0.494,0.363,-0.133,0.17,0.017,-0.04,0.099,-0.144,0.689 (active),-0.048,,,0.168,,-0.208,-0.132,0.212,-0.228
